Data on 17 compounds can be found in PubChem BioAssay (NCATS).

Results filed as inconclusive are left out. Where a call stands in place of a potency, no number is given. The source made the active and inactive calls. Calls come from the whole dose curve; as a rule, active = well fitted inhibition curve with a large enough effect; inconclusive = small, poorly fitted or top-dose-only effect; inactive = flat fitted curve, though single readings scatter.
Potency is the fitted concentration of half-maximal effect.

This test deals with CP215. The test is described as follows: qHTS profiling for inhibitors of Plasmodium falciparum proliferation (AID 504749). Note: nearly all actives have a fitted effect of over 60% in size. The following applies: P. falciparum in erythrocytes, SYBR Green DNA, 72 h; series mostly up to 28.7 µM. A digest of the protocol: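 Fluorescence of SYBR Green-bound parasite DNA, read at 485/535 nm, served as the growth measure. Infected erythrocytes were cultured with compound 72 h; artemisinin (0.29 uM) and DMSO wells defined the normalization range.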
(Quantitative high-throughput screening tests each substance at several concentrations.)
For `S=P(N1CC1)(N1CC1)N1CC1`, the Potency entry is “inactive”.

On to `COc1cc([C@@H]2c3cc4c(cc3[C@H](O)[C@H]3COC(=O)[C@H]23)OCO4)cc(OC)c1OC`, for which the Potency is 13500 nM (active).

`COc1ccc(-c2ccc3cc(C(=O)O)ccc3c2)cc1C12CC3CC(CC(C3)C1)C2`: the Potency entry was “inactive”.

Turning to `COc1ccc2cc3[n+](cc2c1OC)CCc1cc2c(cc1-3)OCO2`, the Potency was 953 nM (active).

Regarding `CNNCc1ccc(C(=O)NC(C)C)cc1`, the Potency entry was “inactive”.

With `N=C(N)c1ccc(OCCCCCOc2ccc(C(=N)N)cc2)cc1`, the Potency was 1070 nM (active).

On to `CCc1cc(C(N)=S)ccn1`, for which the Potency result was “inactive”.

For `COC(=O)Nc1nc2ccc(Sc3ccccc3)cc2[nH]1`, the Potency result is “inactive”.

In the case of `CC(C)Cn1cnc2c(N)nc3ccccc3c21`, the Potency entry was “inactive”.

Consider `CCCc1nc(C)c2c(=O)[nH]c(-c3cc(S(=O)(=O)N4CCN(CC)CC4)ccc3OCC)nn12`, for which the Potency result is “inactive”.

With `CC(C)(Sc1cc(C(C)(C)C)c(O)c(C(C)(C)C)c1)Sc1cc(C(C)(C)C)c(O)c(C(C)(C)C)c1`, the Potency result was “inactive”.

In the case of `COc1cc(NCc2ccc3nc(N)nc(N)c3c2C)cc(OC)c1OC`, the Potency is 675 nM (active).

As to `Cc1nnc(NS(=O)(=O)c2ccc(N)cc2)s1`, the Potency entry is “inactive”.

As to `Nc1nc(N)c2nc(CNc3ccc(C(=O)NC(CCC(=O)O)C(=O)O)cc3)cnc2n1` (configuration not stated), the Potency entry is “inactive”.

`CCOC(=O)[C@H](CCc1ccccc1)N[C@H]1CS[C@H](c2cccs2)CN(CC(=O)O)C1=O`: the Potency result was “inactive”.

Consider `CNC(=O)c1cc(Oc2ccc(NC(=O)Nc3ccc(Cl)c(C(F)(F)F)c3)cc2)ccn1`, for which the Potency is 15100 nM (active).

On to `CCc1c2c(nc3ccc(OC(=O)N4CCC(N5CCCCC5)CC4)cc13)-c1cc3c(c(=O)n1C2)COC(=O)[C@]3(O)CC`, for which the Potency entry is “inactive”.
